# pKd: −log10 of the molar value.
# Experiments:
# AAK1 = conditions: concentration: 1 μM, replicates: in singlicate; n = 1
# ABL1-nonphosphorylated = conditions: concentration: 1 μM, replicates: in singlicate; n = 1
# ABL1-phosphorylated = conditions: concentration: 1 μM, replicates: in singlicate; n = 1
# ABL2 = conditions: concentration: 1 μM, replicates: in singlicate; n = 1
# YSK4 = test system: T1, YSK4
# T1 construct: gene MAP3K19
# [1] = test system: TYK2(JH1domain-catalytic)
# VPS34 = test system: T2, VPS34
# T2 construct: gene PIK3C3
# p38-alpha = test system: T3, p38-alpha
# T3 construct: gene MAPK14
# YANK2 = test system: T4, YANK2
# T4 construct: gene STK32B
# VEGFR2 = test system: T5, VEGFR2
# T5 construct: gene KDR
# 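Wherever %Inh is given: KINOMEscan kinase panel screen.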
# 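Wherever pKd is given: kd values determined as follow-up on hits from a single-replicate KINOMEscan panel screen.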
smiles,measurement,setting,value
CCc1nc(-c2cccc(C)c2)c(-c2ccncc2)s1,%Inh,AAK1,0%
same,%Inh,ABL1-nonphosphorylated,60%
same,%Inh,ABL1-phosphorylated,11%
same,%Inh,ABL2,6%
O=C(Nc1n[nH]c2nc(-c3ccccc3)c(Cl)cc12)C1CC1 [SB-734909],pKd,YSK4,5.11
same,%Inh,AAK1,28%
same,%Inh,ABL1-nonphosphorylated,76%
same,%Inh,ABL1-phosphorylated,57%
same,%Inh,ABL2,0%
COc1ccc(Nc2nccc(N3CCC(NS(=O)(=O)c4ccc(NC(C)=O)cc4)C3)n2)cc1 (centres unmarked) [GSK1379729],pKd,TNNI3K,< 5.00
same,pKd,[1],7.07
same,pKd,VPS34,7.01
same,pKd,p38-alpha,< 5.00
same,%Inh,AAK1,0%
same,%Inh,ABL1-nonphosphorylated,0%
same,%Inh,ABL1-phosphorylated,0%
same,%Inh,ABL2,20%
COc1cc(Nc2nccc(N3CCC(NC(=O)C4COc5ccccc5O4)C3)n2)cc(OC)c1OC (centres unmarked) [GSK1379761],pKd,[1],5.82
same,%Inh,AAK1,66%
same,%Inh,ABL1-nonphosphorylated,0%
same,%Inh,ABL1-phosphorylated,0%
same,%Inh,ABL2,3%
Nc1ncnc2c1ncn2-c1cccc2ccccc12 [SKF-97184],pKd,YANK2,< 5.00
same,%Inh,AAK1,0%
same,%Inh,ABL1-nonphosphorylated,46%
same,%Inh,ABL1-phosphorylated,26%
same,%Inh,ABL2,0%
Nc1nc(-c2ccccc2F)c(-c2ccnc3ccccc23)s1 [GW560459],pKd,TNNI3K,< 5.00
same,pKd,p38-alpha,6.62
same,%Inh,AAK1,12%
same,%Inh,ABL1-nonphosphorylated,0%
same,%Inh,ABL1-phosphorylated,0%
same,%Inh,ABL2,3%
CN1C(=O)C(Nc2cc(Cl)c(O)c(Cl)c2)=C(c2ccc(Cl)cc2)C1=O [SB-404321],pKd,VRK2,< 5.00
same,%Inh,AAK1,0%
same,%Inh,ABL1-nonphosphorylated,30%
same,%Inh,ABL1-phosphorylated,0%
same,%Inh,ABL2,0%
COc1ccc(-n2cnc3c(N)ncnc32)cc1 [SKF-97236],%Inh,AAK1,15%
same,%Inh,ABL1-nonphosphorylated,28%
same,%Inh,ABL1-phosphorylated,1%
same,%Inh,ABL2,10%
CN(C)c1cc(-c2ccc3c(N)n[nH]c3c2)nc(N)n1 [GSK2219329],pKd,TXK,< 5.00
same,pKd,ZAK,< 5.00
same,%Inh,AAK1,10%
same,%Inh,ABL1-nonphosphorylated,0%
same,%Inh,ABL1-phosphorylated,0%
same,%Inh,ABL2,0%
O=c1cc(N2CCOCC2)nc2n(Cc3ccc(F)c(Cl)c3)ccn12 [GSK2297099],pKd,VPS34,7.82
same,%Inh,AAK1,24%
same,%Inh,ABL1-nonphosphorylated,0%
same,%Inh,ABL1-phosphorylated,0%
same,%Inh,ABL2,0%
COc1cc2nccc(Nc3ccc(OCc4ccc(NC(C)=O)cc4)cc3)c2cc1OC.Cl [GW440135],pKd,VEGFR2,7.28
same,%Inh,AAK1,0%
same,%Inh,ABL1-nonphosphorylated,17%
same,%Inh,ABL1-phosphorylated,0%
same,%Inh,ABL2,4%
CCC(=O)c1c(-c2ccccc2)c2cc(Cl)ccc2c(=O)n1Cc1cc(S(C)(=O)=O)n(CCC(C)(C)O)n1,%Inh,AAK1,25%
same,%Inh,ABL1-nonphosphorylated,6%
same,%Inh,ABL1-phosphorylated,3%
same,%Inh,ABL2,9%
Nc1ncnc2c1ncn2-c1ccc(Cl)cc1 [AH2635],%Inh,AAK1,0%
same,%Inh,ABL1-nonphosphorylated,0%
same,%Inh,ABL1-phosphorylated,0%
same,%Inh,ABL2,0%
Cl.NS(=O)(=O)c1cccc(Nc2cc(-c3ccc(F)cc3)n[nH]2)c1 [GW824645],%Inh,AAK1,9%
same,%Inh,ABL1-nonphosphorylated,5%
same,%Inh,ABL1-phosphorylated,24%
same,%Inh,ABL2,0%
Fc1cccc(CSc2nnc(-c3ccc4c(c3)CCO4)o2)c1,%Inh,AAK1,25%
same,%Inh,ABL1-nonphosphorylated,20%
same,%Inh,ABL1-phosphorylated,7%
same,%Inh,ABL2,22%
CN1C(=O)C(Nc2ccccc2)=C(c2ccccc2)C1=O [SB-300079],%Inh,AAK1,0%
same,%Inh,ABL1-nonphosphorylated,0%
same,%Inh,ABL1-phosphorylated,6%
same,%Inh,ABL2,0%
COc1cccc(C2=C(Nc3cccc(C(=O)O)c3)C(=O)NC2=O)c1 [SB-390770],%Inh,AAK1,3%
same,%Inh,ABL1-nonphosphorylated,0%
same,%Inh,ABL1-phosphorylated,0%
same,%Inh,ABL2,6%
O=C(Nc1ccc2c(c1)OCO2)NC1CCN(c2ccnc(NCc3ccc(F)cc3)n2)CC1 [GSK1379859],%Inh,AAK1,0%
same,%Inh,ABL1-nonphosphorylated,0%
same,%Inh,ABL1-phosphorylated,0%
same,%Inh,ABL2,0%
O=C(NCc1cccs1)c1cc(C(=O)c2c(Cl)cccc2Cl)c[nH]1 [GW823670],%Inh,AAK1,0%
same,%Inh,ABL1-nonphosphorylated,18%
same,%Inh,ABL1-phosphorylated,27%
same,%Inh,ABL2,0%
CCCC(=O)Nc1n[nH]c2ncc(-c3cccc4ccccc34)cc12 [SB-642057],%Inh,AAK1,27%
same,%Inh,ABL1-nonphosphorylated,0%
same,%Inh,ABL1-phosphorylated,27%
same,%Inh,ABL2,11%
COc1cccc(C2=C(N(C)c3ccccc3)C(=O)NC2=O)c1 [SB-334865],%Inh,AAK1,0%
same,%Inh,ABL1-nonphosphorylated,5%
same,%Inh,ABL1-phosphorylated,3%
same,%Inh,ABL2,14%
COc1cc2ncn(-c3cc(OCc4ccncc4)c(C(N)=O)s3)c2cc1OC [GSK336313],%Inh,AAK1,58%
same,%Inh,ABL1-nonphosphorylated,0%
same,%Inh,ABL1-phosphorylated,7%
same,%Inh,ABL2,0%
Cc1nnc(-c2ccc(C)c(-c3ccc(C(=O)O)cc3)c2)o1 [GW608005],%Inh,AAK1,0%
same,%Inh,ABL1-nonphosphorylated,0%
same,%Inh,ABL1-phosphorylated,0%
same,%Inh,ABL2,0%
COC(=O)c1c(-c2ccccc2)c2cc(Br)ccc2c(=O)n1Cc1ccc(NC(=O)CCC(=O)O)cc1,%Inh,AAK1,13%
same,%Inh,ABL1-nonphosphorylated,38%
same,%Inh,ABL1-phosphorylated,0%
same,%Inh,ABL2,18%
Nc1nc(N)c2nc(-c3ccccc3)[nH]c2n1 [SKF-12778],%Inh,AAK1,23%
same,%Inh,ABL1-nonphosphorylated,18%
same,%Inh,ABL1-phosphorylated,15%
same,%Inh,ABL2,9%
CCC(=O)c1c(-c2ccccc2)c2cc(Cl)ccc2c(=O)n1Cc1cc(S(C)(=O)=O)n(CC(N)=O)n1,%Inh,AAK1,0%
same,%Inh,ABL1-nonphosphorylated,44%
same,%Inh,ABL1-phosphorylated,9%
same,%Inh,ABL2,0%
COc1cc(Nc2ccnc3ccc(C(F)(F)F)cc23)cc(OC)c1OC [GW577382],%Inh,AAK1,8%
same,%Inh,ABL1-nonphosphorylated,27%
same,%Inh,ABL1-phosphorylated,19%
same,%Inh,ABL2,28%
CCC(=O)c1c(-c2ccccc2)c2cc(Cl)ccc2c(=O)n1Cc1ccc(C(=O)O)cc1,%Inh,AAK1,0%
same,%Inh,ABL1-nonphosphorylated,30%
same,%Inh,ABL1-phosphorylated,0%
same,%Inh,ABL2,15%
Cc1cc(Nc2nc(-c3cccc(C)n3)nc3ccccc23)ccn1 [GW872411],%Inh,AAK1,0%
same,%Inh,ABL1-nonphosphorylated,52%
same,%Inh,ABL1-phosphorylated,13%
same,%Inh,ABL2,0%
FC(F)(F)c1ccc(-c2ncn(CCCN3CCOCC3)c2-c2ccncc2)cc1 [SB-217780],%Inh,AAK1,7%
same,%Inh,ABL1-nonphosphorylated,44%
same,%Inh,ABL1-phosphorylated,0%
same,%Inh,ABL2,8%
C[C@@H]1CC[C@H](C(=O)NC2CCCCC2)CN1c1cc(-c2ccc3c(N)n[nH]c3c2)nc(N)n1 [GSK2291363],%Inh,AAK1,55%
same,%Inh,ABL1-nonphosphorylated,5%
same,%Inh,ABL1-phosphorylated,0%
same,%Inh,ABL2,20%
COc1cc2nccc(Nc3cccc(Oc4ccccc4)c3)c2cc1OC.Cl [GW284543],%Inh,AAK1,0%
same,%Inh,ABL1-nonphosphorylated,0%
same,%Inh,ABL1-phosphorylated,0%
same,%Inh,ABL2,15%
Cc1cccc(-c2nc(Nc3ccc4c(cnn4C)c3)c3ccccc3n2)n1 [GW876731],%Inh,AAK1,0%
same,%Inh,ABL1-nonphosphorylated,0%
same,%Inh,ABL1-phosphorylated,0%
same,%Inh,ABL2,0%
CC(C)(C)c1ccc(C(=O)Nc2cn3cc(-c4ccccc4)ccc3n2)cc1,%Inh,AAK1,0%
same,%Inh,ABL1-nonphosphorylated,74%
same,%Inh,ABL1-phosphorylated,55%
same,%Inh,ABL2,21%
CCc1ccc(-c2ccc3c(c2)-c2nn(C)cc2S(=O)(=O)N3C)cc1,%Inh,AAK1,19%
same,%Inh,ABL1-nonphosphorylated,31%
same,%Inh,ABL1-phosphorylated,0%
same,%Inh,ABL2,0%
COc1cc2ncn(-c3cc(OCCCc4ccccc4)c(C(N)=O)s3)c2cc1OC [GSK205189],%Inh,AAK1,35%
same,%Inh,ABL1-nonphosphorylated,0%
same,%Inh,ABL1-phosphorylated,0%
same,%Inh,ABL2,5%
COc1cc2ncn(-c3cc(OCc4ccncc4Br)c(C(N)=O)s3)c2cc1OC [GW854278],%Inh,AAK1,17%
same,%Inh,ABL1-nonphosphorylated,15%
same,%Inh,ABL1-phosphorylated,0%
same,%Inh,ABL2,5%
CCn1c(-c2ccoc2)nc2cnccc21 [SB-733887],%Inh,AAK1,1%
same,%Inh,ABL1-nonphosphorylated,1%
same,%Inh,ABL1-phosphorylated,17%
same,%Inh,ABL2,10%
COc1cc(Nc2nccc(N3CCC(NC(=O)C(C)c4ccc(Cl)cc4)C3)n2)cc(OC)c1OC (centres unmarked) [GSK1379757],%Inh,AAK1,37%
same,%Inh,ABL1-nonphosphorylated,0%
same,%Inh,ABL1-phosphorylated,0%
same,%Inh,ABL2,7%
O=C1NC(=O)C(c2ccccc2)=C1Nc1cccc(O)c1 [SB-390534],%Inh,AAK1,0%
same,%Inh,ABL1-nonphosphorylated,22%
same,%Inh,ABL1-phosphorylated,5%
same,%Inh,ABL2,1%
CCS(=O)(=O)c1ccc(OC)c(Nc2ncc(-c3ccc(F)cc3)o2)c1.Cl [GW591947],%Inh,AAK1,4%
same,%Inh,ABL1-nonphosphorylated,0%
same,%Inh,ABL1-phosphorylated,0%
same,%Inh,ABL2,0%
Cc1ccc(Oc2ccc(Nc3ncnc4cc[nH]c34)cc2C)cn1,%Inh,AAK1,0%
same,%Inh,ABL1-nonphosphorylated,19%
same,%Inh,ABL1-phosphorylated,0%
same,%Inh,ABL2,0%
Cc1nnc(-c2ccc3ncn(-c4ccc(S(C)=O)cc4)c3c2)o1 (centres unmarked),%Inh,AAK1,0%
same,%Inh,ABL1-nonphosphorylated,22%
same,%Inh,ABL1-phosphorylated,0%
same,%Inh,ABL2,6%
Nc1n[nH]c2nnc(-c3ccccc3)c(-c3ccccc3)c12 [GW554060],%Inh,AAK1,0%
same,%Inh,ABL1-nonphosphorylated,0%
same,%Inh,ABL1-phosphorylated,0%
same,%Inh,ABL2,9%
COc1ccc(-c2cc3c(C)nc(N)nc3n([C@H]3CC[C@H](OCCO)CC3)c2=O)cn1,%Inh,AAK1,0%
same,%Inh,ABL1-nonphosphorylated,0%
same,%Inh,ABL1-phosphorylated,0%
same,%Inh,ABL2,0%
Cc1c(Cn2c(C)nn3c(=O)cc(N4CCO[C@H](C)C4)nc23)cccc1C(F)(F)F [GSK2373690],%Inh,AAK1,0%
same,%Inh,ABL1-nonphosphorylated,0%
same,%Inh,ABL1-phosphorylated,2%
same,%Inh,ABL2,24%
Cc1ccc(-c2ccc3c(ccc4sc5c(c43)NC[C@@H](C)N=C5N(C)C)n2)cn1,%Inh,AAK1,0%
same,%Inh,ABL1-nonphosphorylated,0%
same,%Inh,ABL1-phosphorylated,0%
same,%Inh,ABL2,0%
Cc1cccc(-c2cc(-c3c[nH]nc3-c3ccccn3)ccn2)c1 [GW679395],%Inh,AAK1,14%
same,%Inh,ABL1-nonphosphorylated,68%
same,%Inh,ABL1-phosphorylated,29%
same,%Inh,ABL2,48%

# Reference: publication PMC5540273 (PLoS ONE, 2017)
